Test results reported in PubChem BioAssay (NCATS).
Inconclusive results are not listed. Active and inactive are the calls of the source. Unless noted, calls follow the shape of the dose curve; as a rule, active = well fitted curve in either direction with a large enough effect (not every such curve was filed as active); inconclusive = small, poorly fitted or top-dose-only effect, or another doubt; inactive = flat fitted curve, though single readings scatter.

What was measured:
[1] = target: Lysosomal acid glucosylceramidase (Homo sapiens) (UniProt P04062); assay: Glucocerebrosidase-p2 (AID 348; in the data active = potency below about 10 µM; also: potency is read from the fitted curve at half-maximal effect); settings: purified GBA, blue fluorogenic substrate, 40 min
In short: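 Compounds titrated from 0.6 nM upwards against 0.2 nM enzyme in pH 5.9 citric acid/KH2PO4, taurocholate, tween-20; blue fluorogenic substrate 80 uM, 40 min room temperature, stopped and read Ex 365/Em 440 for AC50.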

[2] = AP1 Signaling Pathway (AID 357); settings: ME-180 AP-1-bla reporter, EGF-induced, beta-lactamase ratio, 5 h; at 7.69 µM (top of the series) unless noted;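 also: ME-180 reporter cells stimulated with EGF at its EC50 level; % is scaled to controls: 0 for no effect and ±100 for the full control effect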
In short: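 Cells are seeded overnight, exposed to compound titrations and an EC50 level of EGF for 5 hours at 37 °C, then loaded with CCF4 dye for 2.5 hours. Beta-lactamase activity under the AP-1 element is read as a blue/green ratio.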

[3] = target: Cytochrome P450 1A2 (Homo sapiens) (UniProt P05177); assay: p450-cyp1a2 (AID 410; calls by dose curve;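 also: -100% = full effect of reference inhibitor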); settings: recombinant CYP1A2, luciferin-ME demethylation, luminescence; series mostly up to 11.4 µM
In short: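 20nM CYP1A2 with 100uM Luciferin-ME (at Km) in 100mM KPO4; compound preincubated 10 min, NADPH regeneration added, 60 min at room temperature. Luciferin quantified by luminescence after detection reagent; normalized to 57 uM furafylline.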

[4] = NFAT Signaling Pathway (AID 444); settings: Jurkat NFAT-bla M1, carbachol, beta-lactamase ratio, 5 h; at 7.69 µM (top of the series) unless noted;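 also: carbachol stimulus at about its EC50 of 1 µM final; % is scaled to controls: 0 for no effect and ±100 for the full control effect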
In short: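 Read-out: CCF4 FRET ratio (460 nm/530 nm) after 1 h RT dye loading, used for %activity and AC50 from titration series. Cells: Jurkat NFAT-β-lactamase/M1 line, treated with compound plus 1 uM carbachol for 5 h, 37 °C.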

[5] = Stat Signaling Pathway (AID 446); settings: ME-180 SIE beta-lactamase reporter, IL-6 stimulated, 5 h; at 7.69 µM (top of the series) unless noted;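 also: ME-180 cervical cancer cells given 40 pM IL-6 alongside compound; SIE-controlled beta-lactamase reporter measured as 460/530 nm FRET emission ratio; % is scaled to controls: 0 for no effect and ±100 for the full control effect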
In short: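 ME-180 SIE-bla cells; overnight plating; cpd + IL-6 40 pM, 5 h, 37 C; LiveBLAzer 2.5 h RT; 460/530 nm emission ratio. Normalized to 300 pM IL-6 and 125 nM JAK inhibitor controls.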

[6] = target: Glucocorticoid receptor (Homo sapiens) (UniProt P04150); assay: GR-GFP Redistribution (AID 450;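 active = compounds whose dose series gives a full or clear partial fitted curve of increased nuclear translocation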; also: potency is read from the fitted curve at half-maximal effect); settings: U2OS GR-GFP nuclear translocation, laser cytometry, 2 h
[7] = target: Glucocorticoid receptor (Homo sapiens) (UniProt P04150); assay: GR-EFC Redistribution (AID 451; calls by dose curve; also: potency is read from the fitted curve at half-maximal effect); settings: CHO-K1 GR-EFC translocation, beta-gal luminescence, 2 h
In short: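 Translocation of GR-ED fusion to nuclear EA restores b-gal, read by luminescence after 1 h room-temperature detection. Engineered CHO-K1 biosensor cells, 1,000/well, exposed 2 h at 37 C to titrations up to 46 uM final.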

[8] = target: Mitogen-activated protein kinase 10 (Mus musculus) (UniProt Q61831); assay: JNK3 AlphaScreen Assay (AID 530); settings: JNK3 lysate, c-Jun phosphorylation; series mostly up to 57.1 µM;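 also: kinase came from lysate of stimulated human HepG2 cells; signal reports phosphorylation of biotinylated GST-cJun 1-79 at Ser73 with 10 µM ATP; % is scaled to controls: 0 for no effect and ±100 for the full control effect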
In short: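 Compound titrations were preincubated 15 minutes at room temperature with substrate, antibody and pre-activated JNK3-containing HepG2 lysate. Reactions were started with 10 uM ATP and stopped with EDTA-containing bead buffer for AlphaScreen detection.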

[9] = target: 3',5'-cyclic-AMP phosphodiesterase 4B (Homo sapiens) (UniProt Q07343); assay: qHTS Assay for Inhibitors of PDE-IV (AID 607; active = well fitted activation curve with a large enough effect in the main read-out, with a control signal flat, not every such curve was filed as active; also: % of control where 0% means no effect); settings: HEK293 ACTOne CNG channel cells, membrane potential fluorescence; series mostly up to 22.9 µM
In short: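 ACTOne HEK293 cells carry a modified cAMP-gated CNG channel and express endogenous PDE4; plated 1000 cells/well, compounds up to 22.9 uM final. Membrane-potential dye fluorescence (ex 535/em 590) was read; parental cells received 10 uM forskolin + 100 uM RO 20-1724.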

Chain of Glucocorticoid receptor (Homo sapiens) (P04150 whole entry, looked up, the tested form may be a part): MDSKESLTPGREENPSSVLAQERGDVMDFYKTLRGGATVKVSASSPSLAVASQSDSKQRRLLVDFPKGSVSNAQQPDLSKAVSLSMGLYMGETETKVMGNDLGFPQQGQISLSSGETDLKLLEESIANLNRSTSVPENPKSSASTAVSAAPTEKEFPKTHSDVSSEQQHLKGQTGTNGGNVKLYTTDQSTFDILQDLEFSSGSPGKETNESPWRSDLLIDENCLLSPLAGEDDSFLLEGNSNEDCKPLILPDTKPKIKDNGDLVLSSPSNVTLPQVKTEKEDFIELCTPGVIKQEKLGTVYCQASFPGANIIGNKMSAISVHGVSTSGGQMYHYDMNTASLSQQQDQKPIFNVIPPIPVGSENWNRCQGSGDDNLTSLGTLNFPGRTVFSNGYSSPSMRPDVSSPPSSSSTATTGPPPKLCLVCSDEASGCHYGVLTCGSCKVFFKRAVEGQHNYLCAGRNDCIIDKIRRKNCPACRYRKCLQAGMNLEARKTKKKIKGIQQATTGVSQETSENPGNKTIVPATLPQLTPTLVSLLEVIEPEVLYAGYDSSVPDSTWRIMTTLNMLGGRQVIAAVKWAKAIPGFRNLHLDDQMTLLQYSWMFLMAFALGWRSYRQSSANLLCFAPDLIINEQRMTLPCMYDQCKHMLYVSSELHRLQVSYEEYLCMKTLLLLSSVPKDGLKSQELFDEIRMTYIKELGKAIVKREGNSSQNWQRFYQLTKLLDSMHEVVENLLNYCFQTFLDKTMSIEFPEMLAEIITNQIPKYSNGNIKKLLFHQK
Chain of 3',5'-cyclic-AMP phosphodiesterase 4B (Homo sapiens) (Q07343 whole entry, looked up): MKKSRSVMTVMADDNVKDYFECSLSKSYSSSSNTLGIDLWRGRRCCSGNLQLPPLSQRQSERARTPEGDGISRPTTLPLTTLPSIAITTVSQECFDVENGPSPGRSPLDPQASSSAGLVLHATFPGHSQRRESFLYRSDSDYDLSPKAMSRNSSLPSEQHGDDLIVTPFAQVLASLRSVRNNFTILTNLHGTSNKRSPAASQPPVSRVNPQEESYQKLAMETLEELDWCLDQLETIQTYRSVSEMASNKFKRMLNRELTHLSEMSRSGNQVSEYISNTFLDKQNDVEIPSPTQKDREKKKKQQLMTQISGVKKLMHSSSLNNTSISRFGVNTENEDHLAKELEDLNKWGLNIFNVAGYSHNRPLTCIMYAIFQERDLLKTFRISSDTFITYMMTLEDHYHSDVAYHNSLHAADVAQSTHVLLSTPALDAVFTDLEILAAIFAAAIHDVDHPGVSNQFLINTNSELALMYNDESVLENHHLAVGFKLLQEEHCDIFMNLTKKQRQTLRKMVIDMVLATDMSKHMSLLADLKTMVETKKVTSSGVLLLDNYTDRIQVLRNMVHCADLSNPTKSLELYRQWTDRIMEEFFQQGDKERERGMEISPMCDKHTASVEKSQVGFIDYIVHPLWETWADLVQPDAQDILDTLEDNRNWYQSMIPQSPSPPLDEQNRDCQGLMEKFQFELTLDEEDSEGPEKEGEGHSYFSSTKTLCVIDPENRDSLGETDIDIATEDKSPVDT
Chain of Lysosomal acid glucosylceramidase (Homo sapiens) (P04062 whole entry, looked up): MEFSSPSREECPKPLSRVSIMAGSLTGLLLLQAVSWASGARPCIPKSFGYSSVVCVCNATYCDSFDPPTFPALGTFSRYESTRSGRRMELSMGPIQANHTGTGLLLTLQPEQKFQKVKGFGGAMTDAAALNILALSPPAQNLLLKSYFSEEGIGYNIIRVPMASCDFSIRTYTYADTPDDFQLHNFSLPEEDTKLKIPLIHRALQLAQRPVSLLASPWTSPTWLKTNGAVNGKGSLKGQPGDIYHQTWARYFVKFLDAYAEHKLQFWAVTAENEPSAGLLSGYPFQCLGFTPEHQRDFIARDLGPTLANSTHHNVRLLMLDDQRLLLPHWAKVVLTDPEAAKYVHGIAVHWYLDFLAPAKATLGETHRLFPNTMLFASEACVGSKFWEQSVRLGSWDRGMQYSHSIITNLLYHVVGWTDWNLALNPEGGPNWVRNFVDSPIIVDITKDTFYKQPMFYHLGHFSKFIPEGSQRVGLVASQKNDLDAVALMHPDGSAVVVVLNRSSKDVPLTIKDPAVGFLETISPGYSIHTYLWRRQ
Chain of Cytochrome P450 1A2 (Homo sapiens) (P05177 whole entry, looked up): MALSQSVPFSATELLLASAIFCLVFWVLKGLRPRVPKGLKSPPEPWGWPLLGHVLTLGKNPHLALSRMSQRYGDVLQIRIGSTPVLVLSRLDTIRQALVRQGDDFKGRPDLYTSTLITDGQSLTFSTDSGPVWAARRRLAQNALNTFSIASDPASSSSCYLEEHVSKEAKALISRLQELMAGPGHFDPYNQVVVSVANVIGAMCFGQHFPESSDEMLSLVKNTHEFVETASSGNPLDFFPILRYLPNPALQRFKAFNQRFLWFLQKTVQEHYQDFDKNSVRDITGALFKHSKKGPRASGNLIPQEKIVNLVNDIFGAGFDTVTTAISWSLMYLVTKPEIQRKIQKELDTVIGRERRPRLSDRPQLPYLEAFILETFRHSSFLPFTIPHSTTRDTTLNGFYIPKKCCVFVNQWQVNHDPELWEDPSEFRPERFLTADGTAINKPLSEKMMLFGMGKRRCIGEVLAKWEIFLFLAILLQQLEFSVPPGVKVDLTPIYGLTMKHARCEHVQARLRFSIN

Nc1nc(N)c(Cn2ccnc2)c(=O)[nH]1
inactive: Potency [1] > 11.4 µM | activity change, negative = inhibition [2] -1.23% | Potency [3] | activity change, negative = inhibition [4] 17.6% | activity, negative = inhibition [5] 7.55% | Potency [6] > 46 µM | Potency [7] > 9.22 µM | activity change, negative = inhibition [8] 2.41% [at 11.4 µM] | outcome [9]
